Screening results as filed in PubChem BioAssay.
BRCA1 expr act: activators of BRCA1 expression; MCF7-BRCA1-FFLuc reporter, luminescence, 48 h; response scale: scaled: vehicle 0%, 10 µM genistein 100%; actives 1.1% (n = 380,000); Potency, µM (series often up to 46.1 µM), inactives show at the highest dose activation, most hits filed as activators; also: potency is read from the fitted curve at half-maximal effect; nearly all actives have a fitted effect of over 80% in size
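Cells: MCF7-BRCA1-FFLuc, 2000/well. Exposure: 48 h, 37 °C, 5% CO2. Read: luminescence, 15 min post-substrate. Controls: genistein 10 microM (maximal activation), DMSO (neutral).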
ELG1 repair inh: blocks ELG1-dependent DNA repair in HEK293T cells. Potency, µM (titrated, usually from 46.1 µM), inactives show at the highest dose activity change, negative = inhibition, most hits filed as inhibitors. actives 2.3% (n = 330,000). HEK293T ELG1-luciferase reporter, luminescence, 16 h; DNA damage induced by 5-fluorouridine; also: potency is read from the fitted curve at half-maximal effect; % is scaled to controls: 0 for no effect and ±100 for the full control effect; nearly all actives have a fitted effect of over 55% in size
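Overnight (16 hr) co-exposure of 2,000 cells/well to 5-fluorouridine and compound at 37 °C preceded detection. Luciferase was quantified via ONE-Glo luminescence; loss of signal denotes inhibition.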
p53 reactivator: restores transcriptional activity of mutant p53; Potency, µM (highest dose often 92.2 µM), for the others: at the highest dose activity change, positive = activation, actives largely listed as activators; H1299 p53-A138V BP100-luciferase reporter, luminescence, 24 h; actives 0.063% (n = 320,000); also: potency is read from the fitted curve at half-maximal effect; % of control where 0% means no effect; nearly all actives have a fitted effect of over 45% in size
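H1299 (p53-null), stable ts p53-A138V + BP100-Luc; 1000 cells/well, Opti-MEM/10% FBS; cpd 4 pt, 1:5; 24 h, 37 deg C, 5% CO2; detection reagent 10 min RT; luminescence.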
RORg inh: ROR gamma (mouse) transcription inhibition | P51450 | Drosophila S2 Gal4-RORgamma UAS-luciferase reporter, 20 h | Potency, µM (titrated, usually from 53.6 µM), without a hit: top-dose activity change, negative = inhibition, hits mostly inhibitors | actives 5.4% (n = 310,000); also: potency is read from the fitted curve at half-maximal effect; % is scaled to controls: 0 for no effect and ±100 for the full control effect; nearly all actives have a fitted effect of over 60% in size
Target sequence (P51450 whole entry, looked up, the tested form may be a part): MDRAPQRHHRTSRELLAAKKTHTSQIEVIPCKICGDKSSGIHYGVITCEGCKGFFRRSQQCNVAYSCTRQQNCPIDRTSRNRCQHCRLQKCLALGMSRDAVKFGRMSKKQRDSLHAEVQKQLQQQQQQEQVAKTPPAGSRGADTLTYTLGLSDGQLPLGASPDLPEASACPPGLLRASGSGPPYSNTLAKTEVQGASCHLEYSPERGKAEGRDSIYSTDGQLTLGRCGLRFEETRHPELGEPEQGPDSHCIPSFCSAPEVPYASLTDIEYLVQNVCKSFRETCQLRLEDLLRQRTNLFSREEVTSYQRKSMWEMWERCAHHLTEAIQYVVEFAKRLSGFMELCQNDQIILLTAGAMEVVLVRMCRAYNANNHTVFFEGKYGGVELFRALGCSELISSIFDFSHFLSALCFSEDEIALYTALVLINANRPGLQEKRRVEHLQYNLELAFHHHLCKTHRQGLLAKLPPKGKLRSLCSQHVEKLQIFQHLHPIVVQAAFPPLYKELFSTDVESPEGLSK
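In this cell-based reporter format, copper sulfate (700 uM final) drives Gal4–ROR gamma fusion expression from a metallothionein promoter in Drosophila Schneider cells; compounds preincubated 1 hr, reporter read after 20 hr at ambient temperature.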
Giardia killer: kills Giardia lamblia. Giardia lamblia trophozoite viability. activity change, % at 7.66 µM, hits read low. actives 0.15% (n = 340,000); in the data active = activity change below about -80%; inconclusive = between about -30% and that limit;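 also: parasites exposed to compound for two days anaerobically before the ATP read; % is scaled to controls: 0 for no effect and ±100 for the full control effect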
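Giardia lamblia trophozoites (100 cells/well) were incubated with compounds for 48 h at 37 deg C under anaerobic conditions. Viability was read as ATP content by one-step luminescence after 15-30 min at room temperature.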
VP16 counter: inhibits Gal4-VP16 luciferase reporter, ROR gamma counter-screen; Drosophila S2 Gal4-VP16 UAS-luciferase, luminescence, 20 h; Potency, µM (titrated, usually from 53.6 µM), for the others: at the top dose activity, negative = inhibition, hits mostly inhibitors; actives 3.5% (n = 310,000);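 also: Gal4-VP16 expression switched on by copper sulfate through the metallothionein promoter; potency is read from the fitted curve at half-maximal effect; % is scaled to controls: 0 for no effect and ±100 for the full control effect; nearly all actives have a fitted effect of over 50% in size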
* hit, by the source's call; u = inconclusive; x = not tested or not shown; [ ] = remark or other dose. Compounds with a hit are over-represented: about 7.6% of the library has one in this group of screens. Unless noted, calls follow the shape of the dose curve; as a rule, active = well fitted curve in the direction sought with a large enough effect; inconclusive = small, poorly fitted or top-dose-only effect, or another doubt; inactive = no such curve, though single readings can be large; an effect the other way counts as inactive or inconclusive.

SMILES	BRCA1 expr act	ELG1 repair inh	p53 reactivator	RORg inh	Giardia killer	VP16 counter
CC(C)Sc1nsc2nc(=O)c(/C=C3\C=Nc4ccccc43)c(N)n12	0%	1%	u	32%	17	-6%
N/C(Cc1ccccc1)=N\OC(=O)c1cccc2ccccc12	-42%	u	-28%	-7%	-1	8.9µM*
CC(C)Cc1ccc(C(C)C(=O)Nc2cccnc2)cc1 (stereo not given)	-1%	20%	x	30%[1.91 µM]	-2	u
O=C(N/N=C/c1ccc([N+](=O)[O-])s1)c1cccc(Br)c1	-97%	10µM*	7%	1.1µM*	u	1.3µM*
O=C(NC(=S)Nc1cccc(F)c1)c1cccc([N+](=O)[O-])c1	-18%	21%	u	1.6µM*	-4	6.3µM*
CCOc1cc(CNn2cn[nH]c2=S)cc(Cl)c1OCc1ccccc1F	-38%	-22%	-16%	7.9µM*	-11	6.3µM*
COc1ccc(/C=N/NS(=O)(=O)c2ccc(F)cc2)cc1COc1cc(F)ccc1[N+](=O)[O-]	-27%	u	-4%	u	8	-29%
COc1cccc(N=Nc2ccc(O)c3ncccc23)c1	-68%	u	u	0.32µM*	-2	-94%
O=C1N=C(N2CCCC2)S/C1=C\c1cn[nH]c1-c1ccccc1	x	-17%	-8%	40%	x	-2%
CC(=O)Nc1ccc(C2=NN(CC#N)C(=O)SC2)cc1	2%	-9%	-4%	15%	1	2%
Cn1c(SCC(=O)N/N=C/c2ccc([N+](=O)[O-])s2)nnc1-c1ccc(Cl)cc1	-71%	u	-22%	u	8	18µM*
Cc1cc(C)nc(NC(=S)Nc2ccc(F)cc2F)c1	0%	-12%	-2%	0.71µM*	11	-30%
CC(=O)c1cccc(NC(=S)Nc2ccn(Cc3cccc4ccccc34)n2)c1	-64%	u	-2%	2.8µM*	-3	5µM*
CC(=O)Nc1ccc(C(=O)Nc2nc(-c3cccnc3)cs2)cc1	-29%	1%	1%	-33%	6	0%
C=CCn1c(=O)/c(=C/c2ccc(Cl)cc2)s/c1=C(/C#N)c1nnc2n1CCCCC2	-35%	21µM*	0%	-14%	-9	-10%
Cc1ccc(CNn2cn[nH]c2=S)cc1	27%	x	x	x	1	x
COc1cccc(/C=N/NC(=O)CNC(=O)COc2ccccc2)c1O	-76%	u	28%	0.28µM*	27	1µM*
O=C(NNC(=O)c1nc(Cl)ccc1Cl)c1ccc(F)cc1	-19%	17%	-17%	11µM*	5	u
CN(C)c1ccc(/C=N/NC(=S)NCc2ccco2)cc1	-2%	16%	15%	1.8µM*	19	5µM*
CCc1nnc(NC(=O)CCC(=O)Nc2ccccc2)s1	-2%	-17%	16%	-15%	2	-1%
O=S(=O)(NC1CCCCCCC1)c1cccs1	8%	-4%	0%	13%	-1	-3%
COc1ccc(/C=N/NC(=O)c2ccc(NC(C)=O)cc2)cc1COc1ccc(F)cc1F	-14%	6%	-2%	11µM*	11	10µM*
CCC1CCCCN1C(=O)CSc1nc2c([nH]c3ccccc32)c(=O)n1C (stereo not given)	-41%	23µM*	-5%	u	-3	-9%
CCSc1nc2c([nH]c3ccccc32)c(=O)n1C	-25%	10%	1%	2%	u	-7%
Cc1cc(/C=N/NC(=O)c2ccc(O)cc2)c(C)n1CC(C)C	63%	u	-1%	7.9µM*	-14	-22%
SMILES	BRCA1 expr act	ELG1 repair inh	p53 reactivator	RORg inh	Giardia killer	VP16 counter
COc1cccc(NC(=S)N(CCN(C)C)C(C)c2ccncc2)c1 (stereo not given)	-10%	-2%	-2%	-30%	4	-9%
CC(C)CCNc1c(-c2cccs2)nc2ccccn12	49%	6%	-5%	33%	2	-4%
O=[N+]([O-])c1cccc(-c2cc(-c3cc(Br)ccc3O)[nH]n2)c1	-76%	16µM*	24%	7.1µM*	28	11µM*
CC(C)Cn1c2c(c(O)c(C(=O)Nc3ncccc3O)c1=O)CCCC2	-35%	u	-15%	u	-5	14µM*
CCCCNc1nc2ccccc2[nH]1	9%	23%	12%	27%	13	6%
Cc1ccc(-c2cc(-c3n[nH]c(=S)o3)c3ccccc3n2)cc1	-5%	-28%	2%	7.1µM*	-5	4.5µM*
Cc1cccc(-c2nc3c(c(SCC(=O)N4CCOCC4)n2)Cc2c(CO)cnc(C)c2O3)c1	-38%	u	-8%	2%	6	u
COc1cc(OC)c(/C=C/c2nccc3ccccc23)c(OC)c1	-51%	x	x	x	x	x
COc1ccccc1-c1cnnc(N/N=C/c2ccc(-c3cccc(Br)c3)o2)n1	-29%	8.2µM*	1%	1µM*	-7	2µM*
Cc1[nH]n(C(N)=S)c(=O)c1N=Nc1ccc([N+](=O)[O-])cc1Cl	2%	0%	4%	0.71µM*	-19	3.5µM*
O=[N+]([O-])c1ccc(Sc2cccc3cccnc23)c([N+](=O)[O-])c1	-66%	u	1%	7.1µM*	-15	7.1µM*
CC(C)C(c1nnnn1C(C)(C)C)N1CCOCC1 (stereo not given)	2%	3%	-2%	2%	-5	4%
CC(=O)Nc1ccc(NS(=O)(=O)c2ccc(OC(C)C(=O)N3CCOCC3)cc2)cc1 (stereo not given)	0%	0%	0%	x	-5	x
CC(C)Cc1ccc(C(C)C(=O)Nc2ccc(O)cc2)cc1 (stereo not given)	-27%	u	11%	u	-10	18µM*
O=[N+]([O-])c1ccc(NN=Cc2cccc3ccccc23)cc1	-16%	x	x	x	10	x
COCCNC(=S)N1C2CCC1CC(NC(=O)NC13CC4CC(CC(C4)C1)C3)C2 (stereo not given)	-1%	1%	2%	-13%	4	0%
COC(=O)C(Cc1ccc(OC(=O)c2ccc(Cl)cc2)cc1)N1Cc2ccccc2C1=O (stereo not given)	13µM*	u	18%	-7%	-13	u
CN(C)c1cccc(C(=O)N2CCC(c3c[nH]c4ccccc34)(c3c[nH]c4ccccc34)CC2)c1	-2%	x	x	x	x	x
CNC(=S)Nc1cccc(C(=O)OC)c1	7.1µM*	u	11%	u	-19	-4%
CCC1=NN(C(=O)c2cccc(Br)c2)C(O)(c2ccc(Br)cc2)C1 (stereo not given)	-56%	u	5%	-7%[10 µM]	-12	-14%
O=c1c(O)c(-c2ccccc2)oc2cccc(O)c12	x	x	x	4µM*	x	7.9µM*
CCOc1ccc2nc(NC(=S)N(C)C)sc2c1	u	u	u	1µM*	9	1.8µM*
CC(C)(C)NC(=O)CN(C(=O)C1CSC(=O)C1)c1ccccc1F (stereo not given)	27%	-6%	1%	0%	-11	0%[10 µM]
O=C(NC(=S)Nc1ccccn1)c1ccco1	78%	u	u	13µM*	-5	u
COc1cccc(C(=O)Nc2c(F)c(F)c(F)c(F)c2F)c1	5%	-2%	14%	18%	2	-1%
